{"source": "PubChem BioAssay AID1946", "about": "(Johns Hopkins Ion Channel Center, 2009)", "note": "The whole screen tested about 2,400 compounds, of which about 180 (7.5%) were called active.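 How the source made its calls: active means readout below zero, meaning a drop past 3 SD under the dofetilide-free negative control mean; inactive means the rest.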 For the sample, actives were picked, then their nearest neighbours and some compounds at random.", "data": [{"molecular_target": "Potassium voltage-gated channel subfamily KQT member 2 (Rattus norvegicus) (UniProt O88943)", "sequence (O88943 whole entry, looked up)": "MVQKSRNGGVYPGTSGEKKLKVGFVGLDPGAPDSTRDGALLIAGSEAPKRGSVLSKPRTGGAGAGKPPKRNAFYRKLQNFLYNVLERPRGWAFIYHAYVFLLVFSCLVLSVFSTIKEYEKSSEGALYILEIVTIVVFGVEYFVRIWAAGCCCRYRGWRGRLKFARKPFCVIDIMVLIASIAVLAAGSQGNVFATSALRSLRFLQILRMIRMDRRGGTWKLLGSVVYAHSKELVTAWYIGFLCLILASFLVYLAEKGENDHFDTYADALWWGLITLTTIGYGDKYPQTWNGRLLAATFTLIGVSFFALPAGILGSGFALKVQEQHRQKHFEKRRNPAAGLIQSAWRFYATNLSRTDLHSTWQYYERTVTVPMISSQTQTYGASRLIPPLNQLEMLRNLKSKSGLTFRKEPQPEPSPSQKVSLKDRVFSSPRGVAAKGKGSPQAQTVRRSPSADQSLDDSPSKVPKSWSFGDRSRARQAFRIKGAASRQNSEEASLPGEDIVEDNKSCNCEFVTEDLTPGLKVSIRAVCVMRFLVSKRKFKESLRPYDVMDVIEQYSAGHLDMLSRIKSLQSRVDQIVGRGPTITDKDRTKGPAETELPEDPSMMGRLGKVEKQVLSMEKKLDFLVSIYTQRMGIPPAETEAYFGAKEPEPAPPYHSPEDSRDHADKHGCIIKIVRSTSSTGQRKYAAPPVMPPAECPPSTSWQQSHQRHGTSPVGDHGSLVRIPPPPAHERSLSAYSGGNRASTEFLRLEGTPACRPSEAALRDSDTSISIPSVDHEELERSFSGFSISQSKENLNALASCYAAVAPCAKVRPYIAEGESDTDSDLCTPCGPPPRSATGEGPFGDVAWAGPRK", "experiment": "rat KCNQ2 channel inhibition by compounds alone, confirmation, counter-screen for hERG block protector project, cell-based, CHO, FluxOR thallium flux (AID 1946)", "conditions": "CHO-KCNQ2 cells, FluxOR thallium flux fluorescence, at 10 µM, stronger effect = lower value", "values": [{"smiles": "O=c1[nH]c(O)c(/C=C2/C=CC(c3cc(Cl)ccc3Cl)=N2)c(=O)[nH]1", "activity change vs negative control": "-2.7% (active)"}, {"smiles": "O=C(O)c1c[nH]c2ccc(S(=O)(=O)N(CCCl)CCCl)cc12", "activity change vs negative control": "14% [zero marks the 3-SD hit cutoff] (inactive)"}, {"smiles": "N#CC1=C(N)Oc2c(c(=O)oc3ccccc23)C1c1cccnc1", "note": "(stereo not given)", "activity change vs negative control": "7.9% [zero marks the 3-SD hit cutoff] (inactive)"}, {"smiles": "CC(=NCc1ccco1)c1c(O)n(-c2ccc(C)cc2)c(=O)[nH]c1=O", "activity change vs negative control": "18.6% (inactive)"}, {"smiles": "O=c1[nH]c(=S)[nH]c(O)c1N=Nc1ccc(S(=O)(=O)N2CCc3ccccc32)cc1", "activity change vs negative control": "7.8% (inactive)"}, {"smiles": "CN1C(=O)/C(=C\\c2ccc(Br)s2)C(=O)NC1=S", "activity change vs negative control": "6.5% (inactive)"}, {"smiles": "O=C(O)CCC(=O)NCCC1=c2ccccc2=N/C1=C\\c1c(O)n(Cc2ccc(F)cc2)c(=S)[nH]c1=O", "activity change vs negative control": "-3.3% (active)"}, {"smiles": "O=C1NC(=O)C(=Cc2ccc(-c3ccc(Cl)cc3)o2)C(=O)N1", "activity change vs negative control": "11% (inactive)"}, {"smiles": "Oc1cccc2cccnc12", "activity change vs negative control": "24.3% [zero marks the 3-SD hit cutoff] (inactive)"}, {"smiles": "C1CCC2S[C@H]3CCCCC3NC2C1", "note": "(stereo not given in full)", "activity change vs negative control": "6.1% [zero marks the 3-SD hit cutoff] (inactive)"}, {"smiles": "O=C1NC(=O)N(c2ccccc2)C(=O)/C1=C/c1ccc(Sc2ccccc2)o1", "activity change vs negative control": "-2.5% (active)"}, {"smiles": "Cc1nc2ccccc2c(=O)n1-c1cc([N+](=O)[O-])cc([N+](=O)[O-])c1", "activity change vs negative control": "-5.3% (active)"}, {"smiles": "Cc1ccc(S(=O)(=O)NC(Cc2cnc[nH]2)C(=O)O)cc1", "note": "(stereo not given)", "activity change vs negative control": "7.9% [zero marks the 3-SD hit cutoff] (inactive)"}, {"smiles": "COc1ccc2c3c1OC1C(O)C=CC4C(C2)[N+](C)(C)CCC341", "note": "(stereo not given)", "activity change vs negative control": "11.5% (inactive)"}, {"smiles": "CN1C(=O)/C(=C/c2ccc(Cl)s2)C(=O)NC1=S", "activity change vs negative control": "9.5% (inactive)"}, {"smiles": "C=CCn1c(O)c(/C=C2/C=c3ccccc3=N2)c(=O)[nH]c1=S", "activity change vs negative control": "3.2% (inactive)"}, {"smiles": "CCCc1[nH]nc2c1C1(C(=O)N(Cc3ccccc3)c3ccccc31)C(C(=O)OC)=C(N)O2", "note": "(stereo not given)", "activity change vs negative control": "3.3% [zero marks the 3-SD hit cutoff] (inactive)"}, {"smiles": "CCOC(=O)Cn1cc([N+](=O)[O-])nc1[N+](=O)[O-]", "activity change vs negative control": "14.6% [zero marks the 3-SD hit cutoff] (inactive)"}, {"smiles": "O=c1c2cc(Br)ccc2[nH]c(=S)n1-c1ccccc1", "activity change vs negative control": "9.1% [zero marks the 3-SD hit cutoff] (inactive)"}, {"smiles": "Cc1ccc(-n2c(O)c(/C=N/Nc3ccccc3)c(=O)[nH]c2=O)cc1C", "activity change vs negative control": "18.8% (inactive)"}, {"smiles": "COc1ccccc1N1CCN(Cc2ccc(F)cc2)CC1", "activity change vs negative control": "8.2% (inactive)"}, {"smiles": "NCCc1ccc(S(N)(=O)=O)cc1", "activity change vs negative control": "-1.5% [zero marks the 3-SD hit cutoff] (active)"}, {"smiles": "O=C(Cn1ncc2c3ccccc3n(Cc3ccccc3F)c2c1=O)N1CCC2(CC1)OCCO2", "activity change vs negative control": "64.8% (inactive)"}, {"smiles": "CCCCn1c(O)c(C(CC)=Nc2ccc(OCC)cc2)c(=O)[nH]c1=O", "activity change vs negative control": "3.2% (inactive)"}, {"smiles": "CCOC(=O)c1c(NS(=O)(=O)c2ccccc2)n(CCCOC)c2nc3ccccc3nc12", "activity change vs negative control": "1.7% [zero marks the 3-SD hit cutoff] (inactive)"}, {"smiles": "COc1ccc2c(c1)/C(=C/c1cnc[nH]1)C(=O)N2", "activity change vs negative control": "28% [zero marks the 3-SD hit cutoff] (inactive)"}, {"smiles": "O=c1[nH]c(=S)[nH]c(O)c1/C=C1/C=c2ccccc2=N1", "activity change vs negative control": "-4.3% (active)"}, {"smiles": "O=C1CC(=O)N(c2cccc(C(F)(F)F)c2)C(=O)N1", "activity change vs negative control": "10.7% [zero marks the 3-SD hit cutoff] (inactive)"}, {"smiles": "O=C1NC(=S)N(c2ccc(F)cc2)C(=O)/C1=C/c1ccco1", "activity change vs negative control": "22.1% (inactive)"}, {"smiles": "Cc1ccccc1N1C(=O)/C(=C/c2ccco2)C(=O)NC1=S", "activity change vs negative control": "15% (inactive)"}]}]}
